# In the library only some 1.2% were active in any assay of this set; here they are far more common.
# TrxR1 inh = inhibitors of rat thioredoxin reductase 1; O89049; recombinant rTrxR1, NADPH fluorescence consumption, selenite substrate; Potency, µM (highest dose often 114 µM), without a hit: at the highest dose activity change, negative = inhibition, hits mostly inhibitors; 390,000 tested, 1% active; further: potency means the concentration at half of the fitted maximal effect; on the % scale 0 is the no-effect control and ±100 the full control effect; nearly all actives have a fitted effect of over 65% in size
# Target sequence (O89049 whole entry, looked up): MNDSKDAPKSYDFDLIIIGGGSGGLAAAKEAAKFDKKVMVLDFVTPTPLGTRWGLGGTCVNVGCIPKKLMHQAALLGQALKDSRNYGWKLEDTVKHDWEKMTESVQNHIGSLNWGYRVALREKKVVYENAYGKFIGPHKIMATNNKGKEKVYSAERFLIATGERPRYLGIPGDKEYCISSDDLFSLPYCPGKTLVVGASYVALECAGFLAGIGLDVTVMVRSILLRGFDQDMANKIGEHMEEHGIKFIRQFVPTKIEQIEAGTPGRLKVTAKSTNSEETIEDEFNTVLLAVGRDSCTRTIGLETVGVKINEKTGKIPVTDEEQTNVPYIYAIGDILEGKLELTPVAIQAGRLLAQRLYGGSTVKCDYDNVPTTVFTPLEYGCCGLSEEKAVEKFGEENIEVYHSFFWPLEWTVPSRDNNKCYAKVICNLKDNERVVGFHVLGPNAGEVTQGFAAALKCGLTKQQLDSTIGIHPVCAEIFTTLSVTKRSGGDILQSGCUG
#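 Rat TrxR1 (90 nM in the dispensed reagent) was pre-reduced with 400 uM NADPH for 5 min at room temperature, then incubated with compound for 15 min. After 400 uM selenite was added, NADPH fluorescence (Ex 340/Em 450 nm) was followed for 8 min.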
# TrxR1 substrate = rat thioredoxin reductase 1 substrate activity; 390,000 tested, 0.01% active; Potency, µM (highest dose often 114 µM), without a hit: at the highest dose activity change, negative = substrate turnover; purified TrxR1 substrate turnover, NADPH consumption readout; further: potency means the concentration at half of the fitted maximal effect; on the % scale 0 is the no-effect control and ±100 the full control effect; nearly all actives have a fitted effect of over 50% in size
#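 Rat TrxR1, dispensed at 90 nM, was prereduced with 400 uM NADPH (final) for 5 min at ~22 deg C, then incubated with compound 15 min before 400 uM selenite. A first-read NADPH fluorescence drop versus no-compound background flagged substrates.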
# GLS inhibitor = blocks human kidney-isoform glutaminase activity | O94925 | GLS enzymatic activity, qHTS titration | Potency, µM (titrated, usually from 45.5 µM), inactives show top-dose activity change, negative = inhibition, hits mostly inhibitors | 410,000 tested, 0.21% active | AID 624170; further: potency means the concentration at half of the fitted maximal effect; on the % scale 0 is the no-effect control and ±100 the full control effect
#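 hKGA in 45 mM KH2PO4 (pH 8.2), 0.02% Tween-20 with compound, then 1mM L-Glutamine (stock as added) plus glutamate oxidase/HRP/Amplex red coupling mix. Fluorescence read initially and after 30 min at RT; signal change reflects glutamate formation.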
# IDH1 R132H inh = human IDH1 R132H inhibition; O75874; IDH1-R132H enzyme, NADPH consumption, diaphorase/resazurin fluorescence; Potency, µM (titrated, usually from 76.6 µM), for the others: top-dose activity change, negative = inhibition, usual class: inhibitors; 390,000 tested, 0.093% active; AID 602179; further: potency means the concentration at half of the fitted maximal effect; on the % scale 0 is the no-effect control and ±100 the full control effect; nearly all actives have a fitted effect of over 65% in size
#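 IDH1-R132H (0.5 ug/mL dispensed) in pH 7.5 Tris buffer was preincubated 30 min with compound, then given a substrate mix of 0.016 mM NADPH and 2 mM alpha-KG for 80 min at room temperature; remaining NADPH was read by diaphorase/resazurin fluorescence.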
# IDH1 autofl = counter-screen for mutant IDH1 inhibitors: fluorescence interference | shares compounds with IDH1 R132H inh | Resorufin detection reagent fluorescence interference, cell-free | inhibition of signal, % at 51.2 µM | AID 623980 | 750 tested, under 10 active;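 further: 0% = wells with normal resorufin and full inhibition = wells lacking resorufin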
# IDH1 WT = wild-type IDH1 (human) inhibition counterscreen. Potency, µM (top dose mostly 115 µM), inactives show top-dose activity change, negative = inhibition, actives largely listed as inhibitors. 750 tested, 9% active. shares compounds with IDH1 R132H inh. WT IDH1 enzyme, NADPH diaphorase/resazurin fluorescence. AID 623995;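 further: potency means the concentration at half of the fitted maximal effect; 0% = full WT IDH1 enzyme control and full inhibition = no enzyme wells; nearly all actives have a fitted effect of over 55% in size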
# IDH1 R132H conf = confirmation of human mutant IDH1 inhibitors. Potency, µM (titrated, usually from 76.6 µM), for the others: at the top dose activity change, negative = inhibition, usual class: inhibitors. IDH1 R132H enzyme, NADPH diaphorase/resazurin fluorescence. shares compounds with IDH1 R132H inh. AID 624002. 750 tested, 83% active; further: potency means the concentration at half of the fitted maximal effect; nearly all actives have a fitted effect of over 50% in size
# Active calls of the source: *; u = inconclusive; x = not tested or not shown; [ ] = another dose, or the depositor's remark. The call rests on the fitted dose curve; in most records, active means well fitted curve in the direction sought with a large enough effect; inconclusive means small, poorly fitted or top-dose-only effect, or another doubt; inactive means no such curve, though single readings can be large; an effect the other way counts as inactive or inconclusive.
SMILES,TrxR1 inh,TrxR1 substrate,GLS inhibitor,IDH1 R132H inh,IDH1 autofl,IDH1 WT,IDH1 R132H conf
COc1cc2c(cc1OC)C(C1C(=O)CCCC1=O)N(C(=O)CCl)CC2 (stereo not drawn),-6.1%,22.6%,1.3%,-3.0%,x,x,x
C[C@@H]1COc2cc(N(C)CCO)ccc2S(=O)(=O)N1,x,x,10.0%,x,x,x,x
CCCCCCCCCC[n+]1ccc(/C=C/c2c(C)[nH]c3ccccc23)c2ccccc21,u,-10.7%,x,x,x,x,x
CCC(C)Sc1ccc([C@@H]2[C@@H]3C(=O)N(C)C(=O)[C@@H]3[C@]3(C(=O)OC)CCCCN23)cc1OC (stereo partly drawn),u,-5.8%,-1.4%,35.5µM*,-7.3,1.1%,15.8µM*
O=C(NC1CCCC1)C(c1ccsc1)N(C(=O)Cc1cccs1)c1ccccc1 (stereo not drawn),24.5%,-1.9%,3.4%,u,-3.7,7.1%,2.82µM*
O=C(Cc1cccc(F)c1)NO,13.9%,6.3%,x,x,x,x,x
CCOc1cc(C2c3c(-c4ccccc4O)n[nH]c3C(=O)N2CCc2ccccc2)ccc1O (stereo not drawn),-1.9%,-10.0%,6.6%,u,-3.1,9.3%,u
CN(C)c1ccc(/C=C/c2cc[n+](C)c3ccc4ccccc4c23)cc1,15.4%,-6.8%,x,x,x,x,x
O=C(NC1CCCCC1)C(c1ccccc1)N(C(=O)Cc1ccsc1)c1ccccc1 (stereo not drawn),30.8%,16.6%,-0.8%,u,-4.9,-0.9%,0.631µM*
Cc1c(C(=O)NCc2cccc(Cl)c2)sc2nc[nH]c(=O)c12,10.9%[57.1 µM],-2.7%[57.1 µM],-7.2%,1.5%,x,x,x
Cc1nn(-c2ccccc2)c2c1C(c1ccc(O)c(O)c1)N1C(=N2)C(Nc2ccccc2)=Nc2ccccc21 (stereo not drawn),-5.2%,-5.0%,-7.3%,29.3µM*,1.5,5.3%,39.8µM*
NNc1nnnc2c1sc1nc(N3CCOCC3)c3c(c12)CCCC3,-18.6%,-0.4%,5.3%,52.1µM*,-1.5,-14.6%,u
COc1ccc(-c2[nH]c(-c3ccc(Cl)cc3)nc2SCC(=O)NCC2CCCO2)cc1 (stereo not drawn),24.1%,30.1%,-6.9%,2.7%,x,x,x
CCOC(=O)c1cccc(NC(=O)C(C)n2nc(C)c3c(C)n(-c4ccccc4)nc3c2=O)c1 (stereo not drawn),18.5%,-1.2%,6.2%,9.3%,x,x,x
CCOC(=O)CCC(=O)OC1C(OC2C(C)C(OC3CC(C)(OC)C(O)C(C)O3)C(C)C(=O)OC(CC)C(C)(O)C(O)C(C)C(=O)C(C)CC2(C)O)OC(C)CC1N(C)C (stereo not drawn),x,x,0.1%,x,x,x,x
CCCN1C(=O)c2[nH]nc(-c3cc(Cl)c(C)cc3O)c2C1c1ccc(O)c(OC)c1 (stereo not drawn),20.5%[57.1 µM],2.5%[57.1 µM],-3.3%,26.1µM*,11.5,u,28.2µM*
CCCCOc1ccc(/C=N/NC(=S)Nc2cccc(C)c2C)cc1,-13.4%,-14.2%,12.8%,u,2.0,-0.6%,11.2µM*
CCCOc1ccc(C2c3c(-c4ccccc4O)n[nH]c3C(=O)N2Cc2ccncc2)cc1OCC (stereo not drawn),-13.3%,24.4%,2.4%,u,-4.7,u,44.7µM*
CN(C)c1ccc(/C=C/c2ccnc3ccccc23)cc1Cl,2.6%,-0.9%,x,x,x,x,x
Cc1cccc2c1c1ccc3c(c1n2C)C(=O)C=CC3=O,u,11.6%[57.1 µM],-5.7%,39.8µM*,0.2,116.8%,25.1µM*
CC(=O)n1cc(C=O)c2ccccc21,12.2%,3.4%,x,x,x,x,x
Cc1ccccc1N1CC(=O)N(c2ccccc2C)CC1=O,1.3%,-0.5%,2.2%,-0.1%,x,x,x
Nc1nc(Nc2cccc(F)c2)nc(NCc2ccco2)c1[N+](=O)[O-],7.1%,2.1%,2.7%,u,-4.5,3.8%,31.6µM*
CC1(C)Cc2c(c(N3CCOCC3)nc3sc4c(NN)ncnc4c23)CS1,1.8%,-3.5%,12.3%,23.3µM*,-5.3,u,14.1µM*
CC[N+](C)(C)c1ccc(/C=C/c2ccnc3ccccc23)cc1,-3.3%,-2.7%,x,x,x,x,x
SMILES,TrxR1 inh,TrxR1 substrate,GLS inhibitor,IDH1 R132H inh,IDH1 autofl,IDH1 WT,IDH1 R132H conf
O=C(COC(=O)c1ccccc1Oc1ccccc1)Nc1ccc(Br)cc1,-3.1%,-2.2%,x,x,x,x,x
O=C(CSc1nc2nc(-c3cccs3)cc(C(F)(F)F)c2c(=O)[nH]1)Nc1ccc(F)c(F)c1,19.5%[57.1 µM],21.0%[57.1 µM],0.0%,u,5.6,u,44.7µM*
COc1ccc(CNc2ncnc3onc(-c4ccc(F)cc4)c23)cc1,-3.1%,-3.5%,4.5%,7.3%,x,x,x
CCCC(=O)C1=C(c2cccc(OC)c2)N(C(=O)CCC)n2c(C)nnc2S1,12.0%[57.1 µM],5.6%[57.1 µM],6.2%,44.7µM*,-6.7,170.1%,44.7µM*
Cc1cc(Cl)ccc1NC(=O)CN1C(=O)C(=O)c2ccccc21,10.9%,-7.7%,4.5%,-1.0%,x,x,x
CCc1nc2ccc(C(=O)N3CCN(C(=O)c4ccco4)CC3)cn2c1N(C)C(=O)COc1ccccc1,x,x,-18.6%,x,x,x,x
COC(=O)c1ccccc1NC(=S)NC(=O)c1ccccc1,u,-0.3%,1.1%,2.4%,x,x,x
Cc1ccc(S(=O)(=O)c2nc(C)oc2N2CCOCC2)cc1,u,14.4%,0.0%,-0.9%,x,x,x
Cc1cc(Br)c(NC(=O)CCl)c(Br)c1,u,0.8%,0.3%,-5.2%,x,x,x
Cc1ccsc1CN(Cc1ccco1)c1cnc(S(C)(=O)=O)nc1C(=O)Nc1ccc(Cl)cc1,-10.8%,3.5%,-2.2%,-3.8%,x,x,x
CCOC(=O)[C@H](CCc1ccccc1)N[C@@H](C)C(=O)N1C(=O)N(C)C[C@H]1C(=O)O,x,x,18.1%,x,x,x,x
CCOC(=O)N1CCC(NC(=O)c2ccc3c(c2)N(Cc2ccc(Cl)cc2)C(=O)c2ccccc2S3=O)CC1 (stereo not drawn),26.7%,1.7%,1.3%,9.3%,x,x,x
CC(C)c1ccc(NC2CCCN(C(=O)c3ccc(N4CCOCC4)cc3)C2)cc1 (stereo not drawn),-8.8%,-11.5%,-6.6%,44.7µM*,-9.4,-3.7%,20µM*
COC(=O)c1ccc(NC(=O)C(c2ccccc2)N2Cc3ccccc3C2=O)cc1 (stereo not drawn),11.1%,-10.0%,2.4%,u,-3.8,-1.1%,-6.0%
